Source: PubChem BioAssay (National Center for Advancing Translational Sciences (NCATS))
Shown is part of a subset that was picked to be rich in hits.
LmPK inhibitor = inhibitors of Leishmania mexicana pyruvate kinase; Q27686; purified LmPK, Kinase-Glo ATP luminescence, 1 h; Potency, µM (series often up to 57.5 µM), for the others: top-dose activity change, negative = inhibition, hits mostly inhibitors; 290,000 compounds, 0.37% hits; AID 1721; further: potency means the concentration at half of the fitted maximal effect; on the % scale 0 is the no-effect control and ±100 the full control effect
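In 50 mM imidazole pH 7.2 with 7 mM MgCl2, LmPK (0.1 nM) turned over PEP (0.5 mM) and ADP (0.1 mM) for 1 h at room temperature. Luciferase read-out of ATP.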
FBPA Giardia inh = inhibitors of Giardia lamblia fructose-1,6-bisphosphate aldolase; Potency, µM (doses to about 59.6 µM), for inactives: at the top dose activity, negative = inhibition, most hits filed as inhibitors; purified Giardia FBPA; A8B2U2; 290,000 compounds, 0.71% hits; further: potency means the concentration at half of the fitted maximal effect; on the % scale 0 is the no-effect control and ±100 the full control effect; nearly all actives have a fitted effect of over 55% in size
Target sequence (A8B2U2 whole entry, looked up): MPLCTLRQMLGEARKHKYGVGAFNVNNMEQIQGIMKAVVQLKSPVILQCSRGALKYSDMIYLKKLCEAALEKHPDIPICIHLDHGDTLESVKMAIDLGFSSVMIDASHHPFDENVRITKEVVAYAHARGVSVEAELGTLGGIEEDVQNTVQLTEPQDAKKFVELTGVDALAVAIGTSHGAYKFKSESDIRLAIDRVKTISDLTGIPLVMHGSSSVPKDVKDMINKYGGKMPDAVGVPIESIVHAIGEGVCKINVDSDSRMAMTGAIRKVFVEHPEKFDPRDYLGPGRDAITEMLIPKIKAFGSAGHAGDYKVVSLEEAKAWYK
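40 nM FBPA preincubated 10 min at RT with compound (up to 57.5 uM final), then substrate plus GAPDH/TPI/NAD/arsenate coupling and diaphorase/resazurin added. Fluorescence read after 20 min at RT, 525/598 nm.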
Sm TGR inh = blocks Schistosoma mansoni thioredoxin glutathione reductase; Q962Y6; purified TGR, DTNB reduction, TNB absorbance 405 nm; Potency, µM (doses to about 114 µM), for the others: at the top dose activity change, negative = inhibition, most hits filed as inhibitors; 360,000 compounds, 3% hits; AID 485364; further: potency means the concentration at half of the fitted maximal effect; on the % scale 0 is the no-effect control and ±100 the full control effect; nearly all actives have a fitted effect of over 60% in size
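First, TGR (20 nM dispensed) and NADPH were mixed with compound. Second, a 15 min room-temperature incubation followed. Third, further NADPH and then DTNB were added to start the reaction. Finally, TNB absorbance was monitored kinetically.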
Shiga inhibitor = inhibitors of Shiga toxin in Vero cells. Vero cells, Shiga toxin protein synthesis inhibition reporter. inhibition, % at 38.7 µM. 290,000 compounds, 9.2% hits. AID 2315; in the data active means inhibition mostly above about 28%, no sharp cut-off; inactive means mostly below about 43%; further: 0% is about no effect
Tb PYK inh = blocks Trypanosoma brucei pyruvate kinase. Q57TT1. TbPYK enzyme, Kinase-Glo Plus ATP luminescence, 45 min. Potency, µM (series often up to 76.8 µM), for inactives: at the highest dose activity, negative = inhibition, most hits filed as inhibitors. 410,000 compounds, 0.12% hits; further: potency means the concentration at half of the fitted maximal effect; on the % scale 0 is the no-effect control and ±100 the full control effect; nearly all actives have a fitted effect of over 50% in size
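In this concentration-response screen, enzyme-free wells defined baseline while DMSO plates tracked drift. Each reaction combined TbPYK, substrate, compound and 130 uM ADP for 45 min at room temperature. Kinase-Glo Plus luminescence gave the signal.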
CHX counter = affects cycloheximide protein synthesis inhibition readout, counter-screen; cell reporter, cycloheximide protein synthesis inhibition counterscreen; max response, %; 300,000 compounds, 12% hits; AID 2314; in the data active means max response mostly above about 13%, no sharp cut-off; inactive means mostly below about 14%; further: read at 38.3 µM for the half of the compounds with a filed dose; 0% is about no effect
Starred values were filed as active, the others as inactive; ? = inconclusive; . = not tested or not shown; [ ] = dose if it differs, or a comment. Unless noted, the call rests on the fitted dose curve; in most records, active means well fitted curve in the direction sought with a large enough effect; inconclusive means small, poorly fitted or top-dose-only effect, or another doubt; inactive means no such curve, though single readings can be large; an effect the other way counts as inactive or inconclusive.

SMILES	LmPK inhibitor	FBPA Giardia inh	Sm TGR inh	Shiga inhibitor	Tb PYK inh	CHX counter
CC(=O)n1c2ccccc2c2nc3ccccc3nc21	-1.4%	-2.6%	-0.3%	.	-6.5%	26.0*
Cc1ccc(C(=O)Nc2nccs2)s1	-0.7%	2.5%	1.6%	92.4*	0.1%	59.1*
CN1/C(=C\C=C2/C(=O)Oc3ccccc3C2=O)C(C)(C)c2ccccc21	-6.6%	28.5%	0.1%	40.2*	-1.7%	38.8*
CCc1ccc(NC(=O)CSc2ccc(-c3cccnc3)nn2)cc1	-1.0%	-3.7%	13.0%	-3.8	2.3%	5.9
COC(=O)C1CCN(C(=O)[C@H](C)NC(=O)C2CC(=O)N(c3ccc(F)cc3)C2)CC1 (stereo partly drawn)	6.0%	.	1.8%	1.7	1.4%	2.4
COc1ccc(N2CCN(S(=O)(=O)c3ccc4c(c3)NC(=O)CC(=O)N4)CC2)cc1	8.4%	.	11.2µM*	-6.0	7.2%	1.2
CC(C)(C)NC(=O)C(c1ccncc1)N(Cc1cccs1)C(=O)Cn1nnc(-c2cccs2)n1 (stereo not drawn)	6.6%	-17.7%	50.1µM*	27.7	-2.1%	8.8
CCc1ccc(NC(=O)C(=O)NCCc2csc(-c3ccc(C(F)(F)F)cc3)n2)cc1	.	.	-2.6%	.	0.2%	.
CC(=O)OC[C@@H]1O[C@@H](O/N=C2/C[C@@H](O)[C@@H](O)[C@@H]3[C@@H]4C(=O)N(C[C@@H]5CCCO5)C(=O)[C@H]4CC[C@H]23)[C@H](OC(C)=O)[C@H](OC(C)=O)[C@@H]1OC(C)=O	.	0.7%[12.9 µM]	.	.	.	.
COc1ccc(NC(=O)CCCc2nnc3n(CCC(C)C)c(=O)c4sccc4n23)cc1Cl	.	.	7.1%	.	1.2%	.
CCC(=O)Nc1ccc(NC(=O)CCc2ccccc2)cn1	0.0%	-10.2%	-11.0%	.	-10.6%	-2.9
C/C(Cn1nnc([N+](=O)[O-])n1)=N\NC(=O)c1ccccc1O	4.0%	17.7µM*	?	51.7*	-6.8%	32.4*
Cc1ccc(NC(=O)C(OC(=O)c2cnc(C)cn2)c2ccccc2)c([N+](=O)[O-])c1 (stereo not drawn)	-3.8%	.	5.9%	8.1	-5.6%	14.3*
O=C(COc1ccc(Cl)cc1)NCC(c1ccco1)S(=O)(=O)c1ccc(F)cc1 (stereo not drawn)	.	.	25.1µM*	.	1.7%	.
CCOC(=O)CSc1nc(-c2ccc3c(c2)OCO3)ccc1C#N	0.8%	3.1%	8.6%	77.6*	-9.5%	51.5*
Cc1ccc(C(=O)NCC(=O)OCC(=O)Nc2ccc(Cl)cn2)cc1	.	.	-27.5%	.	-0.7%	.
C/C(=N\NC(=S)Nc1cc(S(=O)(=O)N2CCOCC2)ccc1Cl)c1ccccc1F	-1.5%	6.5%	9.9%	74.6*	-20.6%	58.8*
CCn1c(-c2ccc(C(C)(C)C)cc2)n[nH]c1=S	?	3.6%	-5.5%	8.5	?	1.4
CCCCCCN(C(=O)CCCCCN1C(=O)NC(c2ccc(-c3ccccc3)cc2)C(C(=O)OCc2ccccc2)=C1C)C(C(=O)NCCCC)c1ccc(OCC(=O)O)c(C(=O)O)c1 (stereo not drawn)	.	-11.8%	.	.	.	.
Cc1ccc2oc(C(=O)NCC(c3ccco3)N(C)C)c(C)c2c1 (stereo not drawn)	9.0%	6.8%	0.4%	74.9*	-7.5%	40.7*
COc1ccc(C(=O)OCCc2cc3ccccc3c(=O)o2)cc1	.	.	?	.	-0.6%	.
CCC(=O)NNc1ncnc2ccccc12	-6.8%	0.0%	2.8%	-9.5	1.5%	0.6
CCOc1ccc2[nH]c3c(NCCOC)ncnc3c2c1	-0.4%	3.3%	4.8%	66.6*	6.9%	29.1*
OC(c1cc(Cl)cc(Cl)c1)c1ncc(-c2ccccc2F)[nH]1 (stereo not drawn)	.	.	.	.	-0.2%	.
COc1ccccc1OCc1nc2ccccc2[nH]1	-16.5%	-12.9%	-1.8%	51.1*	6.2%	52.1*
COc1cc(C(=O)N/N=C/c2ccccn2)cc(OC)c1OC	-0.7%	?	?	-13.3	-7.5%	-2.0
O=C(NCc1ccccc1Cl)c1ccccc1NC(=O)c1nsc2ccccc12	.	.	-0.6%	.	-12.9%	.
C/C(=N\NC(=O)c1ccc(CSc2nc(C)cc(C)n2)cc1)c1ccco1	3.0%	-11.6%	44.7µM*	5.3	-0.7%	-1.7
O=C(Nc1ccc(S(=O)(=O)Nc2ncccn2)cc1)c1ccc(Cl)c([N+](=O)[O-])c1	2.6%	-11.5%	-21.7%	-13.7	-4.0%	-2.8
